Assay [1] in a line: antimalarial activity against Dd2 strain (AID 2302;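 active = growth inhibition above 50% at the single 2 µM test dose, taken to imply half-maximal potency below 2 µM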;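 also: 0% = DMSO untreated growth and 100% = chloroquine plus artemisinin killed control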). As to conditions: P. falciparum Dd2 in RBCs, LDH growth readout, 72 h; at 2 µM; active compounds read high.
A short description of assay [2]: HepG2 cytotoxicity, primary screen, cytotoxicity control for P. falciparum antimalarial project, cell-based, ATP luminescence (AID 2303;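 active = inhibition above 50%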;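 also: 0% = DMSO wells and 100% = digitonin-killed cells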). As to conditions: HepG2 viability, 24-48 h, at 10 µM, active compounds read high.
Assay [3] concerns the target L-lactate dehydrogenase (Plasmodium falciparum (isolate CDC / Honduras)) (UniProt Q27743). In words: PfLDH activity inhibition – cell lysate, 3D7 strain, counter-screen for P. falciparum growth inhibition project (AID 2304).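 Also: 0% = vehicle and 100% = reference inhibitor.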 As to conditions: P. falciparum 3D7 crude extract, LDH APAD/NBT absorbance; at 2 µM; active compounds read high. (Counterscreens check selectivity or assay interference.)

The nature of assay [4]: inhibition of 3D7 malaria parasite growth – strain 3D7 (AID 2306).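 Also: 0% = DMSO wells and 100% = chloroquine plus artemisinin control wells.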 As to conditions: P. falciparum 3D7 erythrocytic growth, LDH absorbance, 72 h; at 2 µM; active compounds read high.
For assay [5], the target named is Calcium-dependent protein kinase 1 (Plasmodium falciparum (isolate 3D7)) (UniProt P62344). In words: PfCDPK1 kinase inhibitors, biochemical, TCAMS library (AID 1159585; cut-off not given, nearly all actives have IC50 up to about 0.98 µM;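 also: inhibitors leave more ATP so luminescence rises with inhibition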). The settings on record: recombinant PfCDPK1, Kinase-Glo ATP depletion luminescence. In general terms: Kinase-Glo measures the ATP left after a reaction by luminescence.
Chain of Calcium-dependent protein kinase 1 (Plasmodium falciparum (isolate 3D7)) (P62344 whole entry, looked up): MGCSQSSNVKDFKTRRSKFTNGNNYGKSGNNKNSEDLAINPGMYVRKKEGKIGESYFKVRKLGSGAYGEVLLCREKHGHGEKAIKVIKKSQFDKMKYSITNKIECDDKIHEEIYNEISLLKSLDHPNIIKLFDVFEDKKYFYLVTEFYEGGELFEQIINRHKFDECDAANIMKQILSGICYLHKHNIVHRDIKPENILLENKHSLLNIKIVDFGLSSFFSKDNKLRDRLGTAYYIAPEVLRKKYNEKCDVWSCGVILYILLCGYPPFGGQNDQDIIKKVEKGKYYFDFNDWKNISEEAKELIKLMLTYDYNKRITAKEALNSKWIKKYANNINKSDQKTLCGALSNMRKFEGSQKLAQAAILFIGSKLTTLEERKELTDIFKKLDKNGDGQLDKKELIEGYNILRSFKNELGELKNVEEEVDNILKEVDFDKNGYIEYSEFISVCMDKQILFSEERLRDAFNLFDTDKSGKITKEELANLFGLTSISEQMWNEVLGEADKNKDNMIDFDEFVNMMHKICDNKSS
The target in assay [6] is Plasmodium falciparum protein kinase 6 (PK6, PF3D7_1337100) (UniProt Q8IDW1). In words: PfPK6 kinase inhibitors, biochemical, TCAMS library (AID 1159586). As to conditions: recombinant PfPK6, Kinase-Glo ATP depletion luminescence.
Chain of Plasmodium falciparum protein kinase 6 (PK6, PF3D7_1337100) (Q8IDW1 1-305): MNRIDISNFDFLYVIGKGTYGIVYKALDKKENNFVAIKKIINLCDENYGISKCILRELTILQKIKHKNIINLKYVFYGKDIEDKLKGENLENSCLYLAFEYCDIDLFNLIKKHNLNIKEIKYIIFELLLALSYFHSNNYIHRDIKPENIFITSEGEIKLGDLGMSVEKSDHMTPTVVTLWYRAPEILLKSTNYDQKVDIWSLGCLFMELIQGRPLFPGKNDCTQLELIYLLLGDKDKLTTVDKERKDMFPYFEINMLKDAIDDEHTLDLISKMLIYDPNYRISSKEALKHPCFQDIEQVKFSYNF
In assay [7] the target is Protein kinase 7 (PK7), Plasmodium falciparum 3D7 (PF3D7_0213400) (UniProt Q7YTF7). In words: inhibition of Plasmodium PK7 catalytic activity – biochemical, TCAMS antimalarial set, Kinase-Glo luminescence (AID 1159587). The settings on record: recombinant PfPK7, Kinase-Glo ATP depletion luminescence.
Chain of Protein kinase 7 (PK7), Plasmodium falciparum 3D7 (PF3D7_0213400) (Q7YTF7 1-343): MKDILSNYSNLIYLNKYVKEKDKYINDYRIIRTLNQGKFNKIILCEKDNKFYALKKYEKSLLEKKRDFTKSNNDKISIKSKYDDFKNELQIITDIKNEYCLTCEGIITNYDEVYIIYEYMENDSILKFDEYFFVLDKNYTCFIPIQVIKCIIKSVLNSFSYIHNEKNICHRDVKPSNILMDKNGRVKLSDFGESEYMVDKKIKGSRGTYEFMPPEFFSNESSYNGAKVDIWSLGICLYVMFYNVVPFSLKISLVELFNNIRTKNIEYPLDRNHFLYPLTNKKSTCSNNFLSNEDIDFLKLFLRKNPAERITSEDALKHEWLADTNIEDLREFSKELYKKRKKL
Assay [8] addresses Calcium-dependent protein kinase 4 (Plasmodium falciparum (isolate 3D7)) (UniProt Q8IBS5). In words: PfCDPK4 kinase inhibitors, biochemical, TCAMS library (AID 1159588; cut-off not given, nearly all actives have IC50 up to about 0.91 µM). As to conditions: recombinant PfCDPK4, Kinase-Glo ATP depletion luminescence.

Unmarked numbers belong to inactive results. For some of these results: Measured potencies and affinities stand elsewhere. The source made the active and inactive calls. Unless noted, no rule for the calls is given here.

Chain of Calcium-dependent protein kinase 4 (Plasmodium falciparum (isolate 3D7)) (Q8IBS5 whole entry, looked up): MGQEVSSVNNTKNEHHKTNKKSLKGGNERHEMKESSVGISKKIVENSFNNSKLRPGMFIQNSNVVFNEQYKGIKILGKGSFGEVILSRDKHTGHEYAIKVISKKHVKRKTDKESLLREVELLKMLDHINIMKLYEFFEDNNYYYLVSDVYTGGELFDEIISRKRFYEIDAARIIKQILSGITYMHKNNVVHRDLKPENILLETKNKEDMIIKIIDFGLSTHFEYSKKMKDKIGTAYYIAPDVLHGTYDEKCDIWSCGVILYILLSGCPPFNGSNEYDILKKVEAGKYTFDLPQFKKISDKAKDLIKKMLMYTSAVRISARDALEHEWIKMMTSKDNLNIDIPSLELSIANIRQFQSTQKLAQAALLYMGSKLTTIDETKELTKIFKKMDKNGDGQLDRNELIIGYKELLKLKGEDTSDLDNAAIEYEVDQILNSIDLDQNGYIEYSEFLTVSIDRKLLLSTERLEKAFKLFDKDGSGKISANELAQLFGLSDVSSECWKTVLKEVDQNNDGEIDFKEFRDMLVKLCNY
Chain of L-lactate dehydrogenase (Plasmodium falciparum (isolate CDC / Honduras)) (Q27743 whole entry, looked up): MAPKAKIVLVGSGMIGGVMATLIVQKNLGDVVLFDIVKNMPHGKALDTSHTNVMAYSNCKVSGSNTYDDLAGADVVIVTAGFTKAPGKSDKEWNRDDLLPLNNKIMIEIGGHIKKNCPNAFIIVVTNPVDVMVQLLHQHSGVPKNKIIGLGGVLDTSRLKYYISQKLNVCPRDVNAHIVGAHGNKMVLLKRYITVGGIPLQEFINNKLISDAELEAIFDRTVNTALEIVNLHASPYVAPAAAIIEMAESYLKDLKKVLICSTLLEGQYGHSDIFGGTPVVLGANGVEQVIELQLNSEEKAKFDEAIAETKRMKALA

One may read the inhibition as the relative decrease from the control value, in per cent. On to `c1cc(CN2CCCCC2)cc(OCCCNc2ccnc3ccccc23)c1`, for which the growth inhibition in assay [1] was 99% (active); in assay [4] it was 100% (active). Moreover, the inhibition in assay [2] is 48%; in assay [3], -1%. In addition, the outcome in assay [5], in assay [6], in assay [7] and in assay [8] was inactive.
For `CCc1ccc(C2CCN(CCCCNC(=O)c3ccc(NC(=O)c4ccc(Cl)cc4)cc3)CC2)c(OCCO)c1`, the growth inhibition is 100% (active) in assay [1] and 98% (active) in assay [4]. Moreover, the inhibition in assay [2] is 94% (active); in assay [3], -3%. Besides, the outcome in assay [5], in assay [6], in assay [7] and in assay [8] was inactive.
With `Cc1ccc2nc(C)cc(NN=Cc3ccccc3F)c2c1`, the growth inhibition is 100% (active) in assay [1] and 97% (active) in assay [4]. Also, the inhibition in assay [2] was 36%; in assay [3], -3%. Moreover, the result in assay [5], in assay [6], in assay [7] and in assay [8] was inactive.
Regarding `COc1ccc2cc(C(=O)Nc3ccc4c(c3)CCN(C3CCC3)CC4)ccc2c1`, the growth inhibition in assay [1] was 9%; in assay [4], 101% (active). Besides, the inhibition was 34% in assay [2] and 2% in assay [3]. The result in assay [5], in assay [6], in assay [7] and in assay [8] was inactive.
For `CC(C)C[C@@H](/C=N/N1CCNC1=O)NC(=O)[C@H](CC(C)C)NC(=O)c1ccc(OCCN2CCOCC2)cc1`, the growth inhibition in assay [1] was 89% (active); in assay [4], 97% (active). For the same compound, the results for the inhibition in assay [2] and in assay [3] were 21% and -4%, respectively. In addition, the result in assay [5], in assay [6], in assay [7] and in assay [8] was inactive.
As to `COc1ccc(OC)c(Cc2cnc3nc(N)[nH]c(=O)c3c2C)c1`, the growth inhibition is 4% in assay [1] and 98% (active) in assay [4]. Further, the values for the inhibition in assay [2] and in assay [3] were 62% (active) and 3%, respectively. In addition, the outcome in assay [5], in assay [6], in assay [7] and in assay [8] was inactive.
`CC(C)(C)c1ccc(CN2CCC(CNC(=O)c3cc(-c4ccccc4Cl)cs3)C2)cc1` (stereo not given): the growth inhibition in assay [1] is 56% (active); in assay [4], 101% (active). In addition, the values for the inhibition in assay [2] and in assay [3] were 33% and 1%, respectively. The outcome in assay [5], in assay [6], in assay [7] and in assay [8] was inactive.
For the compound `Clc1ccc(-c2cc(-c3csc(NCCN4CCCCC4)n3)on2)cc1`, the growth inhibition in assay [1] is 30%; in assay [4] it was 91% (active). The values for the inhibition in assay [2] and in assay [3] were 81% (active) and -9%, respectively. Besides, the result in assay [5], in assay [6], in assay [7] and in assay [8] was inactive.
In the case of `O=C(Nc1ccc(Cl)cc1)Nc1cccc(-c2cc(CNCCc3ccccc3)oc2-c2ccncc2)c1`, the growth inhibition in assay [1] is 92% (active); in assay [4], 101% (active). Moreover, the inhibition in assay [2] was 40%; in assay [3], 1%. The outcome in assay [5], in assay [6], in assay [7] and in assay [8] was inactive.
Turning to `O=C(NCc1cccc(F)c1)Nc1ccc(-c2ccc(-c3nc4ccc(C(F)(F)F)cc4[nH]3)cc2)cc1`, the growth inhibition in assay [1] was 24%; in assay [4] it was 100% (active). For the same compound, the inhibition was 46% in assay [2] and 0% in assay [3]. Also, the outcome in assay [5], in assay [6], in assay [7] and in assay [8] was inactive.
Regarding `Cc1cccc2[nH]c(-c3ccc(-c4ccc(CNCc5ccccc5)cc4)s3)nc12`, the growth inhibition in assay [1] was 87% (active); in assay [4], 103% (active). For the same compound, the figures for the inhibition in assay [2] and in assay [3] were 22% and -1%, respectively. Besides, the outcome in assay [5], in assay [6], in assay [7] and in assay [8] was inactive.
Consider `COc1cc(Cc2cnc(N)nc2N)cc(OCCCOc2ccccc2)c1OC`, for which the growth inhibition was 2% in assay [1] and 94% (active) in assay [4]. Moreover, the inhibition was 7% in assay [2] and -4% in assay [3]. For the same compound, the result in assay [5], in assay [6], in assay [7] and in assay [8] was inactive.
Regarding `Oc1ccc(Cl)cc1-c1cc(C(F)(F)F)nc(-c2ccccc2)n1`, the growth inhibition is 92% (active) in assay [1] and 99% (active) in assay [4]. Besides, the inhibition in assay [2] is 20%; in assay [3], 3%. Also, the outcome in assay [5], in assay [6], in assay [7] and in assay [8] was inactive.
In the case of `COc1cccc(-c2cnc(N)c(-c3nc4cc(Cl)c(F)cc4[nH]3)c2)c1`, the growth inhibition in assay [1] is 26%; in assay [4] it was 100% (active). For the same compound, the inhibition in assay [2] was 37%; in assay [3] it was 6%. Besides, the result in assay [5], in assay [6], in assay [7] and in assay [8] was inactive.
As to `Cc1ccc2[nH]c(-c3ccc(C(=O)NCc4ccc(Cl)c(Cl)c4)cc3)nc2c1C`, the growth inhibition in assay [1] is 26%; in assay [4] it was 96% (active). In addition, the inhibition in assay [2] is 19%; in assay [3], 5%. Also, the result in assay [5], in assay [6], in assay [7] and in assay [8] was inactive.
For `CC(C)(C)CNc1noc(-c2sccc2Br)n1`, the growth inhibition is 71% (active) in assay [1] and 82% (active) in assay [4]. For the same compound, the inhibition in assay [2] is 4%; in assay [3], -7%. Also, the result in assay [5], in assay [6], in assay [7] and in assay [8] was inactive.
As for `CNCCNCc1cccc(-c2ccc(-c3nc4c(C)cccc4[nH]3)s2)c1`, the growth inhibition in assay [1] is 8%; in assay [4], 92% (active). For the same compound, the figures for the inhibition in assay [2] and in assay [3] were 10% and -6%, respectively. Further, the result in assay [5], in assay [6], in assay [7] and in assay [8] was inactive.
With `CCn1c(CN2CCC(C)CC2)nc2cc(NC(=O)c3cccs3)ccc21`, the growth inhibition in assay [1] was 95% (active); in assay [4], 91% (active). For the same compound, the inhibition in assay [2] is 40%; in assay [3] it was 1%. The outcome in assay [5], in assay [6], in assay [7] and in assay [8] was inactive.
As to `O=C(/C=C/c1ccc(Cl)c(Cl)c1)NCCCCCN1CC[C@H](NC(=O)c2sc3ccccc3c2Cl)C1`, the growth inhibition was 3% in assay [1] and 97% (active) in assay [4]. The inhibition in assay [2] is 26%; in assay [3], -2%. The result in assay [5], in assay [6], in assay [7] and in assay [8] was inactive.
As for `CCOC(=O)c1cn(CC)c2cc(O[C@H]3CCN(C(=O)OC(C)(C)C)C3)ccc2c1=O`, the growth inhibition in assay [1] is 75% (active); in assay [4], 98% (active). The inhibition is 9% in assay [2] and -1% in assay [3]. Further, the outcome in assay [5], in assay [6], in assay [7] and in assay [8] was inactive.

Values taken from PubChem BioAssay.
